Compound activity (PubChem BioAssay)
ELG1 genotox – qHTS screen for small molecules that induce genotoxicity in human embryonic kidney (HEK293T) cells expressing luciferase-tagged ELG1. HEK293T ELG1-luciferase reporter, luminescence, 16 h. 1.3% of 330,000 active. Potency, µM (highest dose often 46 µM), inactives show top-dose activity change, positive = activation, hits mostly activators; further: % of control where 0% means no effect; nearly all actives have a fitted effect of over 60% in size
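Genotoxic stress is detected as increased luminescence from luciferase-tagged ELG1 in HEK293T cells, measured with ONE-Glo after a 16 hr treatment at 37 °C.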
ELG1 repair inh – qHTS screen for small molecules that inhibit ELG1-dependent DNA repair in human embryonic kidney (HEK293T) cells expressing luciferase-tagged ELG1. 2.3% of 330,000 active. Potency, µM (highest dose often 46.1 µM), for the others: at the top dose activity change, negative = inhibition, most hits filed as inhibitors. HEK293T ELG1-luciferase reporter, luminescence, 16 h; DNA damage induced by 5-fluorouridine. AID 504467, 2011; further: on the % scale 0 is the no-effect control and ±100 the full control effect; nearly all actives have a fitted effect of over 55% in size
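Overnight (16 hr) co-exposure of 2,000 cells/well to 5-fluorouridine and compound at 37 °C preceded detection. Luciferase was quantified via ONE-Glo luminescence; loss of signal denotes inhibition.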
SMN2 splice enh – qHTS Assay for Enhancers of SMN2 Splice Variant Expression | HEK293 SMN2-luciferase splicing reporter, luminescence, 30-36 h | Potency, µM (doses to about 46.1 µM), inactives show at the highest dose activity change, positive = activation, actives largely listed as activators | 2.8% of 210,000 active; further: % of control where 0% means no effect; nearly all actives have a fitted effect of over 55% in size
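qHTS luciferase splicing reporter: luminescence rises when SMN2 exon 7 is included in transfected HEK293 cells. Compound exposure lasted 30-36 h at 37C, with 4.5 mM final sodium butyrate as control, followed by a ONE-Glo read.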
Rab9 promoter act – qHTS Assay for Rab9 Promoter Activators; Huh7 Rab9 promoter-luciferase reporter, luminescence, 24 h; Potency, µM (series often up to 9.22 µM), without a hit: at the highest dose activation, negative = inhibition, usual class: activators; 2.8% of 320,000 active; AID 485297, 2010; further: % of control where 0% means no effect; nearly all actives have a fitted effect of over 60% in size
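Luminescence read-out: Huh7 cells stably expressing Rab9-luciferase, treated 24 h with compound at 37 °C, then lysed with luciferase reagent for 10 min at ambient before reading.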
FLuc counter – qHTS profiling assay for firefly luciferase inhibitor/activator using purifed enzyme and Km concentrations of substrates (counterscreen for miR-21 project); purified FLuc, Km substrates, luminescence inhibition; 6.9% of 360,000 active; Potency, µM (titrated, usually from 57.5 µM), without a hit: at the highest dose activity change, negative = inhibition, usual class: inhibitors; Luciferin 4-monooxygenase (Photinus pyralis), P08659;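 further: plate controls were vehicle for no effect and reference inhibitor for full effect; nearly all actives have a fitted effect of over 55% in size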
Target sequence (P08659 whole entry, looked up): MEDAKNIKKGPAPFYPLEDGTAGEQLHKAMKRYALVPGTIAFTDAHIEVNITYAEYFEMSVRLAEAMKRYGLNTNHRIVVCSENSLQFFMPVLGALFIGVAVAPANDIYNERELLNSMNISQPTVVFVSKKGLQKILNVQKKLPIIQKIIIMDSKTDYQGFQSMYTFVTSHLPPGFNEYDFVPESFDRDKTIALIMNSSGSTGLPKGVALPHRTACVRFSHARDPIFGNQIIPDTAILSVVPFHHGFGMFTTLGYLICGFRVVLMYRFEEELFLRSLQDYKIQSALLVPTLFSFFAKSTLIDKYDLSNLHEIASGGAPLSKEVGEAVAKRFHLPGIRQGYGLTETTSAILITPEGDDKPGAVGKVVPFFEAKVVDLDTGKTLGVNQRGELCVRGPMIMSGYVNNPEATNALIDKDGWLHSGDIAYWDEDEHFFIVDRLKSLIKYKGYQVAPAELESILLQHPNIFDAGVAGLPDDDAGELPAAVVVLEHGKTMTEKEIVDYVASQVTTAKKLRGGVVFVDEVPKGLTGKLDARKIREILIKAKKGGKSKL
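Biochemical qHTS of compounds, final roughly 60 µM downward over six points, against 10 nM purified firefly luciferase using Km concentrations of substrates (10 uM D-luciferin, 10 uM ATP) in Tris acetate pH 7.5 buffer; luminescence output.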
NPC1 promoter act – qHTS Assay for NPC1 Promoter Activators. Huh7 NPC1 promoter luciferase reporter, 24 h. Potency, µM (series often up to 9.22 µM), without a hit: at the highest dose activation, usual class: activators. 2.4% of 320,000 active. AID 485313, 2010; further: % of control where 0% means no effect; nearly all actives have a fitted effect of over 60% in size
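Huh7 cells stably carrying NPC1 promoter–luciferase, plated in Opti-MEM with 10% FBS for 2 h, were exposed to compound in DMSO for 24 h at 37 °C; luciferase reagent was added for 10 min and luminescence read.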
An asterisk follows results filed as active; ? = inconclusive; · = no result given; [ ] = remark or other dose. Shown are actives, neighbours in structure and some others; about 9.2% of the full set was active somewhere. The call rests on the fitted dose curve; in most records, active means well fitted curve in the direction sought with a large enough effect; inconclusive means small, poorly fitted or top-dose-only effect, or another doubt; inactive means no such curve, though single readings can be large; an effect the other way counts as inactive or inconclusive. Potency means the concentration at half of the fitted maximal effect.

SMILES	ELG1 genotox	ELG1 repair inh	SMN2 splice enh	Rab9 promoter act	FLuc counter	NPC1 promoter act
COc1cc(C(=O)N2CCN(c3ncnc4sc(C)c(C)c34)CC2)cc(OC)c1OC	-15%	6.5µM*	·	-24%	-6%	-12%
COc1ccc2nc(NC(=O)c3cccc(OCc4c(C)noc4C)c3)sc2c1	-17%	26µM*	-23%	5%	1.5µM*	-9%
CCn1c(SCC(=O)Nc2cc(C)on2)nc2sc3c(c2c1=O)CCCC3	15%	3%	27%	1%	-1%	1%
Cc1ccc(-c2cc(C(=O)Nc3cccnc3)[nH]n2)c(O)c1C	9.2µM*	?	·	4µM*	3.4µM*	?
CN1C(=O)C2(Oc3ccccc3C3CC(c4ccccc4)=NN32)c2ccccc21 (stereo unspecified)	0%	?	11%	-12%	?	3%
COc1ccc(Cc2nnc(NC(=O)c3cccc(F)c3)s2)cc1OC	0%	1%	·	-1%	1%	2%
Fc1ccc(-[n+]2nc(Nc3ccccc3)sc2-c2c3ccccc3cc3ccccc23)cc1	9%	4.6µM*	·	0%	-11%	-6%
Cc1cc(=O)oc2cc(NC(=O)c3cccc(Br)c3)ccc12	19%	?	·	?	0%	?
COc1ccc(CCOC(=O)c2ccc(N)c([N+](=O)[O-])c2)cc1	-6%	-20%	·	1%	-8%	-1%
Cc1cccc(-c2cnn(-c3cccc([N+](=O)[O-])c3)c2N)c1	8%	-23%	?	28%	?	18%
O=C(CSc1nnnn1-c1ccc(Cl)c(C(=O)O)c1)NC(c1ccccc1)c1ccccc1	2%	12%	·	-4%	4%	14%
c1ccc2oc(-c3csc(NCC4CCCO4)n3)cc2c1 (stereo unspecified)	2.3µM*	?	?	0.4µM*	1.5µM*	1.6µM*
CC1(C)Oc2ccc(NC(=O)c3ccco3)cc2O1	?	?	13µM*	2.5µM*	6µM*	1µM*
O=C(O)CN(CCN(CC(=O)O)CC(=O)O)CC(=O)O.[Mn]	·	·	-14%[9.22 µM]	·	·	·
Cc1ccc2c(c1)C(c1ccccc1)N(C(=O)CC(C)C)CC(=O)N2 (stereo unspecified)	-1%	9%	·	6%	1%	0%
O=C(N/N=C/c1cccc(OC(=O)c2ccc3c(c2)OCO3)c1)c1cncc(Br)c1	13%	17%	16µM*	?	-5%	19%
N#Cc1ccccc1S(=O)(=O)N1CCN(C(=O)C2CCCCC2)CC1	0%	-1%	·	·	·	·
CC1=C(C#N)C(=O)NC(=O)/C1=C\c1ccc(-c2ccc(C)cc2[N+](=O)[O-])o1	1%	0%	-4%	1%	27µM*	4%
Cc1ccccc1NC(=O)c1nc2nccc(C)n2n1	?	?	14µM*	3.5µM*	?	?
CCn1c(SCC(=O)N/N=C/C(C)=C\c2ccco2)nnc1-c1ccccc1	1%	-3%	-9%	1%	13µM*	-1%
O=C(Cn1ncc2c(=O)oc3ccccc3c21)NCc1ccc(Cl)cc1	·	·	0%	·	0%	·
CN(C)S(=O)(=O)c1cccc(-c2nn(-c3ccccc3)cc2/C=C2\SC(=S)NC2=O)c1	-10%	23µM*	-57%	-4%	-18%	-3%
COc1ccc(NC(=S)NC(=O)c2ccccc2)cn1	?	?	·	1.8µM*	13µM*	?
COc1ccc(-c2coc3cc(OC4OC(CO)C(O)C(O)C4O)ccc3c2=O)cc1 (stereo unspecified)	8.2µM*	?	·	1.6µM*	11µM*	1.6µM*
COc1ccc(Cc2nnc(SCc3ccc([N+](=O)[O-])cc3)o2)cc1	-18%	23µM*	-3%	1%	-5%	2%
CC1(C)SC2c3ccccc3C(=O)N2[C@@H]1C(=O)NC1CC1 (stereo partly specified)	0%	0%	·	-10%	0%	-1%
COc1ccccc1-c1cc2nc(C)cc(C)n2n1	?	24%	·	18%	15µM*	27%
